High-throughput results as filed in PubChem.
Most compounds without a hit are left out; they make up all but 4.1% or so of the library.
FAS-TE inh – FAS thioesterase domain inhibitors, primary screen, biochemical, fluorescence intensity, uHTS. recombinant FAS-TE, OMFH fluorogenic substrate, fluorescence endpoint. Fatty acid synthase (Homo sapiens), P49327. AID 602261, 2012. inhibition, % at 15 µM. 0.67% of 360,000 active;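 active = compounds whose normalised, plate-corrected inhibition of enzyme fluorescence in the single-dose primary screen is 50% or more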;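 note: 0% = DMSO with enzyme and 100% = substrate without enzyme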
MIN6 prolif – inducers of MIN6 beta-cell proliferation, primary screen, ATP luminescence, uHTS. MIN6 cells proliferation, ATPlite luminescence, 48 h; cells starved in 0.2% serum; 100% = growth in 10% serum. proliferation, % at 10 µM. 0.29% of 330,000 active. AID 2380, 2010;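 active = compounds whose signal lies at least 3.5 SD above the mean of all wells on their plate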;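 note: 0% = DMSO-treated cells in low-serum medium and 100% = 10% serum control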
pCIP destab – p/CIP-EGFP fusion destabilizers, primary screen, fluorescence, F442A cells; 0.01% of 290,000 active; 16 h; AID 1984, 2009; Q05BA5; decrease of EGFP signal, % at 10 µM;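 active = EGFP signal decrease of at least 30% at 10 µM or well 3 SD below plate mean, unless failing retest; inactive = the rest, including hits failing retest or dose response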
MPTP block – mitochondrial permeability transition pore inhibitors, primary screen, biochemical, isolated mouse mitochondria, absorbance. Ca2+ swelling absorbance, 30 min. inhibition, % at 10 µM. 1.4% of 360,000 active;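 active = inhibition of 50% or more, scaled per plate between neutral and stimulator controls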;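 note: 0% = DMSO wells given calcium and 100% = 1 mM EGTA wells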
GRIN3A LBD mod – binders of NR3A ligand-binding domain, primary screen, biophysical, differential scanning fluorimetry, uHTS. Glutamate receptor ionotropic, NMDA 3A (GRIN3A) ligand-binding domain. NR3A LBD differential scanning fluorimetry, Tm shift; 0% = protein alone, 100% = glycine-bound protein. Tm shift relative to glycine control, % at 25 µM. 2.5% of 340,000 active;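 active = melting temperature shift of at least 10% of the positive control shift, at one fixed dose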
Starred values were filed as active, the others as inactive; nt = no result shown.

SMILES	FAS-TE inh	MIN6 prolif	pCIP destab	MPTP block	GRIN3A LBD mod
CCOc1ccc(S(=O)(=O)NCCC(=O)NCCOc2ccccc2)cc1	5	8	nt	-1	65*
O=C(O)c1cccc(NC(=S)NC(=O)c2ccc3ccccc3c2)c1	1	-1	1	1	2
CCN1CCc2c(C#N)c(N3CCOCC3)nc(N3CCOCC3)c2C1	-8	-2	8	-1	27*
COc1ccc(-c2csc(NC(=S)NC(=O)c3cccs3)n2)cc1Br	17	-3	-16	2	38*
O=C(Nc1ccc(Cl)cn1)Nc1ccc(Cl)cn1	-1	4	-30	5	29*
CCc1nc2c(OCc3cccc(Cl)c3)cccn2c1N(C)C(=O)C1CC1	-1	nt	nt	1	nt
Cc1ccc(F)c(S(=O)(=O)NC(=O)C2(C)CCN2C(=O)CC(c2ccccc2)c2ccccc2)c1 (stereo unspecified)	-9	nt	nt	0	nt
CC(=O)c1ccc(NC(=O)Nc2ccc3c(c2)nc(C)n3C)cc1	0	1	1	2	5
C=C(C)CNC(=S)N=Nc1c(O)[nH]c2ccc([N+](=O)[O-])cc12	28	-6	-4	6	25*
COc1ccc(Cl)cc1NC(=O)c1cc(-c2cc(C)ccc2O)n[nH]1	-9	-1	0	41	300*
O=c1oc([C@@H](O)c2ccccc2)cc2ccccc12	-5	-4	nt	-2	10*
C/C(=N\Nc1ccc([N+](=O)[O-])cc1)c1cc2ccccc2o1	26	-7	-52	39	27*
COc1ccc(-c2csc(NC(=O)CN3C(=O)C4CCCCC4C3=O)n2)cc1OC (stereo unspecified)	9	-3	-18	2	12*
O=C(NCC1OCCc2ccccc21)c1ccc(NC(=O)c2ccc(Cl)cc2Cl)cc1 (stereo unspecified)	-9	-4	-3	1	18*
CCCCOC(=O)Nc1ccc(S(=O)(=O)Nc2nc(C)cc(C)n2)cc1	-2	-3	3	-3	0
COc1ccc(C(=O)C[n+]2cn(C(F)F)c3ccccc32)c(F)c1	0	-1	-8	-1	6
COc1ccc(/C=N/NS(=O)(=O)c2ccc(F)cc2)cc1COc1cc(F)ccc1[N+](=O)[O-]	13	-4	1	4	11*
Cc1ccc(S(=O)(=O)N(Cc2ccc(F)cc2)Cc2ccco2)cc1	23	-4	-11	-2	12*
COc1ccc(NC(=O)C(c2ccccc2)N2CCN(c3ccccn3)CC2)cc1Cl (stereo unspecified)	21	-2	5	1	-29
O=C1NC[C@H](Cc2ccccc2)N(CC2CCN(CCc3ccc(-c4ccccc4)cc3)CC2)C1=O	-6	nt	nt	3	-3
O=C(NCCCc1ccccc1)c1cccc(NC(=O)c2ccccc2)c1	6	nt	nt	1	-3
COC(=O)C=C1CCC2C3CCC4=CC(=O)CCC4(C)C3C(=O)CC12C (stereo unspecified)	3	nt	nt	-2	3
CCOc1ccc(NC(=S)Nc2ccc(OCC)cc2)cc1	-2	-6	0	1	0
CCCn1c(C(C)Nc2nc(-c3ccc(Cl)c([N+](=O)[O-])c3)cs2)nc2ccccc21 (stereo unspecified)	28	-8	-5	1	6
COCCNC(=S)N(c1ccccc1)C(C)C	-2	1	-16	0	0
SMILES	FAS-TE inh	MIN6 prolif	pCIP destab	MPTP block	GRIN3A LBD mod
O=C(O)COc1ccc(/C=C/c2ccc3cccc([N+](=O)[O-])c3n2)cc1	-7	-4	12	-10	18*
Cc1ccc(C(=O)Nc2cccc([N+](=O)[O-])c2)cc1S(=O)(=O)Nc1ccc(NC(=O)c2ccccc2)cc1	36	0	-13	3	36*
O=C(OC1CC2CC1[C@H]1CCCCN1C2=O)N1CCCCC1 (stereo partly specified)	-9	nt	nt	-2	nt
COc1cc(C(=O)C(=O)N2CCN(c3ccccc3)CC2)cc2ccccc12	nt	nt	nt	0	nt
CCc1ccc(Nc2nc(N)nc(CSc3nc4ccccc4s3)n2)cc1	-10	-5	-14	2	7
Nc1ccc(C(=O)OCc2csc(-c3ccccc3)n2)cc1[N+](=O)[O-]	-3	-1	-8	2	29*
Cc1ccc(C(=O)Oc2cccc(-n3cnnn3)c2)cc1	31	-3	0	0	-4
O=C(NCCNC(=O)c1cc(OCC(F)(F)F)ccc1OCC(F)(F)F)Nc1ccc(Cl)cc1	nt	-5	6	nt	0
CCN(CC)c1ccc(C=N/C(C#N)=C(\N)C#N)cc1	-2	0	-8	12	27*
O=C(COC(=O)c1ccc2[nH]c3c(c2c1)CCCC3)Nc1ccc(Cl)cc1Cl	8	0	-5	38	27*
Cc1cccc(C)c1NC(=O)C1(C)CSCC(=O)N1Cc1cccs1 (stereo unspecified)	nt	nt	nt	-2	nt
CCOC(=O)c1ccc(NC(=O)COc2ccc(-n3cnnn3)cc2)cc1	-6	-4	8	4	31*
CC1(C(=O)Nc2ccc3[nH]ncc3c2)CCN1C(=O)C/C=C/c1ccccc1 (stereo unspecified)	-7	nt	nt	0	nt
Cc1c(C(C)(C)O)[nH]c2ccc(C(F)(F)F)cc12	-3	-2	-16	2	-11
CC(=O)Nc1ccc(-c2csc(Nc3cccc(C)n3)n2)cc1	11	nt	-14	1	26*
CCOC(=O)c1cccc(NC(=O)c2ccc(NC(=O)c3ccco3)cc2)c1	2	-6	-2	0	31*
CCOC(=O)C1(C)CCCN(C(=O)c2ccccc2OC(F)(F)F)C1 (stereo unspecified)	-8	nt	nt	0	nt
CC(=O)Nc1ccc(C(=O)N2CCCCC2c2cc(C(=O)NC(C)C)no2)cc1 (stereo unspecified)	-4	nt	nt	-3	nt
CC1CCc2c(sc(Nc3nc4c(F)cccc4s3)c2C(N)=O)C1 (stereo unspecified)	9	-3	-10	49	12*
CCN(C(=O)CC(C)C)c1nnc(Cn2nnc3ccccc32)s1	-1	-1	-11	1	-2
Cn1c(CCN2CCCCC2)nc2cc(NC(=O)COc3ccc(Cl)cc3)ccc21	-4	-3	-5	-1	-3
